AI-2 QS modul = Vibrio harveyi AI-2 quorum sensing modulation. Vibrio harveyi JMH597 AI-2 luminescence/OD600 ratio, 9 h; stronger effect = lower value; strain lacks LuxN and CqsS sensors; 0 = neutral-control median. activity change, % at 7.5 µM. actives 0.4% (n = 300,000). AID 2094; in the data active = activity change below about -75%, passing the limit was not always enough;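 also: luminescence divided by OD600 gain over 9 h not by final OD600 alone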
GAA850 FXN act = activators of GAA850 frataxin (FXN) promoter | HEK293 lucGAA850 FXN promoter luciferase reporter, 24 h; percent of 10 µM SAHA response | activation, % at 6 µM | actives 0.56% (n = 360,000) | AID 540364;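 active = activation above the average of all compounds screened plus 3 SD, cutoff fixed separately per campaign, cut at about 7.5% in these data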
PG9 binder = PG9 antibody binding by small molecule; TR-FRET gp120-PG9 antibody binding; inhibition, % at 6.7 µM; actives 0.43% (n = 360,000); AID 624416; in the data active = inhibition above about 8.5%
HSF1 inhib = HSF1 inhibition. NIH3T3-HGL HSE-luciferase, MG132-induced, luminescence 8 h; stronger effect = lower value. activity change, negative = inhibition, % at 7.5 µM (by protocol). actives 0.77% (n = 300,000);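 active = more than half of replicate wells show activity change below -50%, luminescence cut by over half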;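 also: luciferase reports HSF-1 transcriptional activity via heat shock element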
SMARCA2 activ = SMARCA2 function activation, primary screen; actives 1% (n = 370,000); activation, % at 9.1 µM; MG213 cells, MMTV-luciferase reporter, dexamethasone, overnight; in the data active = activation above about 7.8%
HSP90 refold inh = blocks HSP90-mediated luciferase refolding in reticulocyte lysate | actives 0.91% (n = 290,000) | Rabbit reticulocyte lysate, luciferase refolding luminescence, 3 h | inhibition, % at 5.6 µM | AID 1789;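 active = inhibition above the screen-wide mean plus 3 SD, computed separately per campaign, cut at about 16% in these data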;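 also: inhibitors lower the luminescence because luciferase stays unfolded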
HSP90 inh confirm = confirmation of HSP90 inhibitors; shares compounds with HSP90 refold inh; rabbit reticulocyte lysate, luciferase refolding luminescence, 3 h; inhibition, % at 5.9 µM; actives 64% (n = 2,300); AID 1846; in the data active = inhibition above about 18%
luciferase ctr = blocks native firefly luciferase in HSP90 counter-screen | actives 48% (n = 2,300) | inhibition, % at 5.9 µM | AID 1847 | purified native firefly luciferase, luminescence | shares compounds with HSP90 refold inh;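 active = inhibition above the mean inhibition of all tested sample wells plus 3 SD, cut at about 10% in these data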
Target sequence (P08659 whole entry, looked up): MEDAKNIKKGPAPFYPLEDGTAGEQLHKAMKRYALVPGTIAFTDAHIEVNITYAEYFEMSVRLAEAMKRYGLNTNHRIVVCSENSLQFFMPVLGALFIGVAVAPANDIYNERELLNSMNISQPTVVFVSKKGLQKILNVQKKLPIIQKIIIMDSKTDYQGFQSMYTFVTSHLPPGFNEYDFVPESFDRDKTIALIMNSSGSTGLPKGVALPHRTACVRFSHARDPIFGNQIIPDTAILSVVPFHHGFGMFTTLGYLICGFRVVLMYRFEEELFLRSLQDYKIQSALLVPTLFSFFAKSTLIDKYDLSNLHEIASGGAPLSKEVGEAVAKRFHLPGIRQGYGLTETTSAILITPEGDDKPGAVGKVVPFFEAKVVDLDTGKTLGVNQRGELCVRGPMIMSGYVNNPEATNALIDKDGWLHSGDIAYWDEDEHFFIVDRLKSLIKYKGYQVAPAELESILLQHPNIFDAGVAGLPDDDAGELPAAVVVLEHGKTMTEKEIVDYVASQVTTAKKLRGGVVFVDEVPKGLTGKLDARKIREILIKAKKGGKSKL
A number is an active result. Only some compounds are listed: those with a hit (about 3.4% of all), similar ones and a draw of the others.

`Cc1c(OCc2ccc(C(=O)O)o2)ccc2c3c(c(=O)oc12)CCC3` gave AI-2 QS modul inactive, GAA850 FXN act inactive, PG9 binder inactive, HSF1 inhib inactive, SMARCA2 activ inactive, HSP90 refold inh 50, HSP90 inh confirm 63 and luciferase ctr 13.
CCCCC(=O)N1CCN(C(=O)c2ccc3nc(C)n(C4CCCC4)c3c2)CC1 was read as SMARCA2 activ inactive.
CN(CC(=O)Nc1cccc(F)c1)CC(=O)Nc1cccc(S(N)(=O)=O)c1 was read as AI-2 QS modul inactive, GAA850 FXN act inactive, PG9 binder inactive, HSF1 inhib -72, SMARCA2 activ inactive and HSP90 refold inh inactive.
O=C(Nc1ccc(F)cc1)Nc1nc2ncccn2c1-c1ccc(F)cc1 was read as SMARCA2 activ inactive.
C#CCN1CC(N(C)CCOC(=O)c2ccc(F)cc2)CS1(=O)=O (stereo unspecified) was read as SMARCA2 activ inactive.
For COC(=O)c1ccc(Cn2nc(C)cc2C)cc1 the results were AI-2 QS modul inactive, GAA850 FXN act inactive, PG9 binder inactive, HSF1 inhib inactive, SMARCA2 activ inactive, HSP90 refold inh 24, HSP90 inh confirm inactive and luciferase ctr inactive.
For N/C(=N\NC(=O)Nc1ccc(Cl)cc1)c1ccccn1 the results were AI-2 QS modul inactive, GAA850 FXN act inactive, PG9 binder inactive, HSF1 inhib inactive, SMARCA2 activ inactive, HSP90 refold inh 24, HSP90 inh confirm inactive and luciferase ctr inactive.
For COC(=O)CCN1CCc2cc(N=Nc3ccc([N+](=O)[O-])cc3)ccc21 the results were AI-2 QS modul inactive, GAA850 FXN act inactive, PG9 binder inactive, HSF1 inhib -63, SMARCA2 activ inactive and HSP90 refold inh inactive.
O=c1ccn(Cc2ccccc2)c2ccccc12 was read as AI-2 QS modul inactive, GAA850 FXN act inactive, PG9 binder inactive, HSF1 inhib inactive and SMARCA2 activ inactive.
O=C(CCS(=O)(=O)c1ccccc1)Nc1ccc(F)cc1Cl was read as SMARCA2 activ inactive.
Cc1nn(CC(=O)O)c(=O)c2ccccc12 was read as AI-2 QS modul inactive, GAA850 FXN act inactive, PG9 binder inactive, HSF1 inhib inactive, SMARCA2 activ inactive and HSP90 refold inh inactive.
COC(=O)c1ccc(C=NNC(=O)c2cc(-c3ccc(C)c(C)c3)n[nH]2)cc1 was read as SMARCA2 activ inactive.
O=C(CSc1nnc(-c2cccnc2)n1-c1ccc(Cl)cc1)Nc1ccccc1-c1ccccc1 was read as SMARCA2 activ inactive.
Screening CC(=O)Nc1ccc(NC2=C/C(=N/S(=O)(=O)c3cccs3)c3ccccc3C2=O)cc1 returned AI-2 QS modul inactive, GAA850 FXN act inactive, PG9 binder inactive, HSF1 inhib -95, SMARCA2 activ inactive, HSP90 refold inh 55, HSP90 inh confirm 67 and luciferase ctr inactive.
Screening O=C(NCCc1ccccc1)c1ccccc1NC(=O)C1CCCCC1C(=O)O (stereo unspecified) returned AI-2 QS modul inactive, PG9 binder inactive, HSF1 inhib inactive, SMARCA2 activ inactive, HSP90 refold inh 47, HSP90 inh confirm inactive and luciferase ctr inactive.
Screening CCc1nc2ccc(C(=O)Nc3ccc(OC)c(OC)c3)cn2c1N(CCC(C)C)CCN(C)C returned GAA850 FXN act inactive, PG9 binder inactive and SMARCA2 activ inactive.
